# Values joined by “and” are separate entries in the source; they are usually repeats but may differ in a detail not shown here. Identical values can stand only once. Records with an inconclusive call do not appear. A call without a number means that no potency is given here. Active and inactive are the calls of the source. Unless noted, the call rests on the fitted dose curve.
# Tests used:
# [1] = molecular target: Glucocorticoid receptor (Homo sapiens) (UniProt P04150); assay: qHTS assay for small molecule agonists of glucocorticoid receptor signaling (AID 588532; active means well fitted curve in the direction sought with a large enough effect in the signal ratio, with a control signal flat; the % refers to the signal ratio); details: HeLa MMTV-bla, beta-lactamase ratio, agonist, 18 h; stronger effect = higher value; percent of dexamethasone control, DMSO zero
# Chain of Glucocorticoid receptor (Homo sapiens) (P04150 whole entry, looked up): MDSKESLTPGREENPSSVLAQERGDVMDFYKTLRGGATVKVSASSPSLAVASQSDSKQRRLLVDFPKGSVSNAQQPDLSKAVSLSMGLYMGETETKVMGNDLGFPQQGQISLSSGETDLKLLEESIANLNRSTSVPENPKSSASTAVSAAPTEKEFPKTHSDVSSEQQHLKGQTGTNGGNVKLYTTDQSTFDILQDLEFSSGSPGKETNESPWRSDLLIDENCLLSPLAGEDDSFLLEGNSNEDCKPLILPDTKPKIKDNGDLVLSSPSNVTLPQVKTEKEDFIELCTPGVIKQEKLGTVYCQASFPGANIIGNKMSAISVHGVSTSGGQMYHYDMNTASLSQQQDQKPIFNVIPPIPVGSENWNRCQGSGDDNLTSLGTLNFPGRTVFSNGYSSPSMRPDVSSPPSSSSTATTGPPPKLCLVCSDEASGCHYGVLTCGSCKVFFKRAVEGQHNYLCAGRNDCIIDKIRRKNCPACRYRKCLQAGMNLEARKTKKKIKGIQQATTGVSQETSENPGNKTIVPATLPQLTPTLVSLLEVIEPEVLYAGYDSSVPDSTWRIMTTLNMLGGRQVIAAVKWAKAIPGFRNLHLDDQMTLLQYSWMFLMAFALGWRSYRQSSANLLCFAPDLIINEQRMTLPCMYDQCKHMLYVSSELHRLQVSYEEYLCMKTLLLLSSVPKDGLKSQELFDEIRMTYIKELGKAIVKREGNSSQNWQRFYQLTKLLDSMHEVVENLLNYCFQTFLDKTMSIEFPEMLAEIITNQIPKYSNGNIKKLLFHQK
# How it was run: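 MMTV-bla HeLa, beta-lactamase reporter; medium with 1% charcoal/dextran-stripped FBS; cpds up to 92 uM, 18 h, 37 C; CCF4 readout 460/530 nm; Hill fit → EC50, efficacy vs 0.1 uM dexamethasone = 100%.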
# [2] = molecular target: Glucocorticoid receptor (Homo sapiens) (UniProt P04150); assay: qHTS assay for small molecule antagonists of glucocorticoid receptor signaling (AID 588533; active means well fitted inhibition curve with a large enough effect in the signal ratio, with a control signal flat, not every such curve was filed as active; the % refers to the signal ratio;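 further: cells stimulated with 2 nM dexamethasone as agonist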); details: HeLa MMTV-bla, GRE beta-lactamase ratio, antagonist mode, 18 h; series mostly up to 76.8 µM
# How it was run: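 Antagonist-mode qHTS: compound titrations added to GRE-bla HeLa cells, then dexamethasone 2 nM final; 18 h, 37 C. CCF4 FRET fluorescence normalized to dexamethasone and DMSO; IC50 from Hill fit.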
# [3] = qHTS assay for small molecule antagonists of peroxisome proliferator-activated receptor delta signaling (AID 588535; active means well fitted inhibition curve with a large enough effect in the signal ratio, with a control signal flat, not every such curve was filed as active; the % refers to the signal ratio;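 on max response: cells co-treated with a PPAR-delta agonist as stimulator during compound exposure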); details: HEK293T PPARd-UAS-bla, beta-lactamase FRET ratio, 18 h; 460 nm channel
# How it was run: (§1)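 Compounds tested in titration on PPAR-delta-UAS-bla HEK293T cells grown in charcoal/dextran-stripped serum (2%); beta-lactamase activity read via CCF4 emission at 460 and 530 nm.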
# [4] = molecular target: Peroxisome proliferator-activated receptor gamma (Homo sapiens) (UniProt P37231); assay: qHTS assay for small molecule agonists of peroxisome proliferator-activated receptor gamma signaling (AID 588536; active means well fitted curve in the direction sought with a large enough effect in the signal ratio, with a control signal flat, not every such curve was filed as active; the % refers to the signal ratio); details: HEK293 PPARg-UAS-bla, beta-lactamase ratio, 16 h, percent of rosiglitazone response, DMSO as zero; series mostly up to 76.7 µM
# Chain of Peroxisome proliferator-activated receptor gamma (Homo sapiens) (P37231 whole entry, looked up): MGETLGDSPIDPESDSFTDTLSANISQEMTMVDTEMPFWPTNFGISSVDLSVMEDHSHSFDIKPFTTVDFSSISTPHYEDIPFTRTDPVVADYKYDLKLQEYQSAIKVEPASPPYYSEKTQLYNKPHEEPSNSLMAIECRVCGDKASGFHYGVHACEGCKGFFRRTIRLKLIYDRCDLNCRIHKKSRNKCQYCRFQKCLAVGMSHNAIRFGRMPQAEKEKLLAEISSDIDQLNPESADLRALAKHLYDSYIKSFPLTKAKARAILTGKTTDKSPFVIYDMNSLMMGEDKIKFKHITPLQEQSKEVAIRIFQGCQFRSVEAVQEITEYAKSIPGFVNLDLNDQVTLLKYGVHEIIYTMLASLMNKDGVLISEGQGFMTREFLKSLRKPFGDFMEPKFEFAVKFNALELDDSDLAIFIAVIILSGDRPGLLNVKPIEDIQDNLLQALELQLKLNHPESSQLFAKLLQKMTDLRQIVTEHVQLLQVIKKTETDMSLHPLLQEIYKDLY
# How it was run: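 Compound treatment: 16 h, 37 C, HEK293 GeneBLAzer cells. Detection: CCF4, 2 h RT. Values: Hill-fit EC50, efficacy as % of 2 uM rosiglitazone.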
# [5] = molecular target: Vitamin D3 receptor (Homo sapiens) (UniProt P11473); assay: qHTS assay for small molecule antagonists of vitamin D receptor signaling (AID 588541); details: HEK293T VDR-UAS-bla, beta-lactamase ratio, antagonist mode; series mostly up to 76.7 µM;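 further: receptor activated by calcitriol during compound treatment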
# Chain of Vitamin D3 receptor (Homo sapiens) (P11473 whole entry, looked up): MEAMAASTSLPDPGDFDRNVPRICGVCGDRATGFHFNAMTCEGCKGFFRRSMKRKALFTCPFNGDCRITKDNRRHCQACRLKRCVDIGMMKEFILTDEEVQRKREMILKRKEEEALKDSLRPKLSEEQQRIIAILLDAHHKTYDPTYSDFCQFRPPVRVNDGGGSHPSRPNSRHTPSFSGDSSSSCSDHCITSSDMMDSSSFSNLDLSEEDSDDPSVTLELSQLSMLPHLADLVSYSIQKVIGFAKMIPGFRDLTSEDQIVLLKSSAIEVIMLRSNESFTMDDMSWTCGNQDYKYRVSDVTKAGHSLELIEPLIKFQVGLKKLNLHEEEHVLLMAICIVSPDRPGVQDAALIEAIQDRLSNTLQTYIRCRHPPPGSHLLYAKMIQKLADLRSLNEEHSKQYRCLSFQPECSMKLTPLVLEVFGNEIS
# How it was run: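 VDR-UAS-bla HEK293T cells (2000/well, 2% charcoal-stripped FBS) were treated with titrated compounds plus 1-alpha,25-dihydroxyvitamin D3 (50 nM or 3 nM final) for 16 h at 37 C. CCF4 beta-lactamase fluorescence was read; Hill fits gave IC50.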
# [6] = molecular target: Vitamin D3 receptor (Homo sapiens) (UniProt P11473); assay: qHTS assay for small molecule agonists of vitamin D receptor signaling (AID 588543); details: HEK293T VDR-UAS-bla, beta-lactamase ratio, 16 h; series mostly up to 76.8 µM
# How it was run: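 VDR-UAS-bla HEK293T cells, 2000/well, 2% charcoal-stripped FBS; compound titration 16 h at 37 C; CCF4 beta-lactamase ratio read. Normalized to 50 nM 1-alpha,25-dihydroxyvitamin D3 (100%) and DMSO; Hill fit gives EC50, efficacy.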
# [7] = qHTS assay for small molecule agonists of retinoid X receptor alpha signaling (AID 588544); details: HEK293T RXRa-UAS-bla, beta-lactamase reporter, 18 h; 530 nm emission
# [8] = molecular target: Retinoic acid receptor RXR-alpha (Homo sapiens) (UniProt P19793); assay: as above; details: HEK293T RXRa-UAS-bla, beta-lactamase reporter, 18 h; series mostly up to 76.7 µM
# Chain of Retinoic acid receptor RXR-alpha (Homo sapiens) (P19793 whole entry, looked up): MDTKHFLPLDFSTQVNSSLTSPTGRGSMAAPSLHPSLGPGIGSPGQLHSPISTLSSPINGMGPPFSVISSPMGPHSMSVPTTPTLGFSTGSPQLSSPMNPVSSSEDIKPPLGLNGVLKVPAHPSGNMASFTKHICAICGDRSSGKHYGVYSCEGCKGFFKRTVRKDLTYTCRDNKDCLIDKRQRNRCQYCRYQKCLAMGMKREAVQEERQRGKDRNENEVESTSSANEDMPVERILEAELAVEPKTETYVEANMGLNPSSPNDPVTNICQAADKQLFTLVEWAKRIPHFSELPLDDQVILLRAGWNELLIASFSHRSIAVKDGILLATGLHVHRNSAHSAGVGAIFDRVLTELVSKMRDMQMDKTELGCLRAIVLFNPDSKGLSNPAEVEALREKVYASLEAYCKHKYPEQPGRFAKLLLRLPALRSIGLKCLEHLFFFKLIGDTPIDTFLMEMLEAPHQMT
# [9] = molecular target: Thyroid hormone receptor beta (Homo sapiens) (UniProt P10828); assay: qHTS assay for small molecule agonists of thyroid hormone receptor beta signaling (AID 588545); details: TR-UAS-bla GripTite HEK 293, beta-lactamase ratio, agonist mode, 18 h, percent of T3 response, DMSO as zero; series mostly up to 76.7 µM
# Chain of Thyroid hormone receptor beta (Homo sapiens) (P10828 whole entry, looked up): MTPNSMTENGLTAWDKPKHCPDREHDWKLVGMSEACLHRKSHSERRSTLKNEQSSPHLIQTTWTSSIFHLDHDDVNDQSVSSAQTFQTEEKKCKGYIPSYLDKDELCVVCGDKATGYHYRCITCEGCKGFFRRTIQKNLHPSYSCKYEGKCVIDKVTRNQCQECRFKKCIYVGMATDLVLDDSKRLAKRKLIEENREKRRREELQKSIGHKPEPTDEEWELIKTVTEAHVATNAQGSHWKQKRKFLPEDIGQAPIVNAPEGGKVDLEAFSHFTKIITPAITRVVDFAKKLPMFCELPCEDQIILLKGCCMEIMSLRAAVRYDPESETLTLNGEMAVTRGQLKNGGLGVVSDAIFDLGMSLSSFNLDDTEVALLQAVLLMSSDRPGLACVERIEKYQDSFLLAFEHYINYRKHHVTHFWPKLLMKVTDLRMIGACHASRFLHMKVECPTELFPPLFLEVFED
# How it was run: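 Agonist activity was read as beta-lactamase CCF4 fluorescence (405 ex, 460/530 em), scaled between DMSO (0%) and 10 nM T3 (100%), then Hill-fitted for EC50 and efficacy. HEK 293 TR-UAS-bla cells in 2% charcoal/dextran FBS medium were exposed 18 h at 37 C.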
# [10] = qHTS assay for small molecule antagonists of retinoid X receptor alpha signaling (AID 588546; active means well fitted inhibition curve with a large enough effect in the signal ratio, with a control signal flat, not every such curve was filed as active; the % refers to the signal ratio;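 further: cells stimulated with 9-cis-retinoic acid as agonist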); details: HEK293T RXRa-UAS-bla, beta-lactamase ratio, antagonist mode; measured here: W530 green channel, cytotoxicity proxy
# How it was run: (§2)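 Beta-lactamase reporter inhibition, read as CCF4 fluorescence ratio (ex 405, em 460/530 nm) after 2 h at RT. HEK293T UAS-bla cells, 2500/well, were stimulated with 9-cis-RA at 500 or 100 nM final alongside test compound for 18 h at 37 C.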
# [11] = molecular target: Retinoic acid receptor RXR-alpha (Homo sapiens) (UniProt P19793); assay: as above; details: HEK293T RXRa-UAS-bla, beta-lactamase ratio, antagonist mode
# How it was run: as §2
# [12] = molecular target: Thyroid hormone receptor beta (Homo sapiens) (UniProt P10828); assay: qHTS assay for small molecule antagonists of thyroid hormone receptor beta signaling (AID 588547; active means well fitted inhibition curve with a large enough effect in the signal ratio, with a control signal flat, not every such curve was filed as active; the % refers to the signal ratio;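 further: cells stimulated with 0.4 nM T3 agonist during compound exposure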); details: TR-UAS-bla HEK293, beta-lactamase ratio, antagonist mode, 18 h
# How it was run: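 TR-UAS-bla GripTite HEK293 cells in 2% charcoal/dextran FBS medium were preincubated 4 h at 37 C, given compound (0.59 nM to 92 uM) plus 0.4 nM T3 (final) for 18 h, then CCF4 for 2 h at RT; Hill fit gave IC50.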
# [13] = molecular target: Voltage-gated inwardly rectifying potassium channel KCNH2 (Homo sapiens) (UniProt Q12809); assay: qHTS Assay for Small Molecule Inhibitors of the Human hERG Channel Activity (AID 588834; active means well fitted inhibition curve with a large enough effect;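 further: top concentration of the series differs between compounds; lower thallium flux fluorescence means stronger hERG block; nearly all actives have a fitted effect of over 50% in size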); details: U2OS BacMam hERG, FluxOR thallium flux fluorescence; series mostly up to 92.2 µM
# Chain of Voltage-gated inwardly rectifying potassium channel KCNH2 (Homo sapiens) (Q12809 whole entry, looked up): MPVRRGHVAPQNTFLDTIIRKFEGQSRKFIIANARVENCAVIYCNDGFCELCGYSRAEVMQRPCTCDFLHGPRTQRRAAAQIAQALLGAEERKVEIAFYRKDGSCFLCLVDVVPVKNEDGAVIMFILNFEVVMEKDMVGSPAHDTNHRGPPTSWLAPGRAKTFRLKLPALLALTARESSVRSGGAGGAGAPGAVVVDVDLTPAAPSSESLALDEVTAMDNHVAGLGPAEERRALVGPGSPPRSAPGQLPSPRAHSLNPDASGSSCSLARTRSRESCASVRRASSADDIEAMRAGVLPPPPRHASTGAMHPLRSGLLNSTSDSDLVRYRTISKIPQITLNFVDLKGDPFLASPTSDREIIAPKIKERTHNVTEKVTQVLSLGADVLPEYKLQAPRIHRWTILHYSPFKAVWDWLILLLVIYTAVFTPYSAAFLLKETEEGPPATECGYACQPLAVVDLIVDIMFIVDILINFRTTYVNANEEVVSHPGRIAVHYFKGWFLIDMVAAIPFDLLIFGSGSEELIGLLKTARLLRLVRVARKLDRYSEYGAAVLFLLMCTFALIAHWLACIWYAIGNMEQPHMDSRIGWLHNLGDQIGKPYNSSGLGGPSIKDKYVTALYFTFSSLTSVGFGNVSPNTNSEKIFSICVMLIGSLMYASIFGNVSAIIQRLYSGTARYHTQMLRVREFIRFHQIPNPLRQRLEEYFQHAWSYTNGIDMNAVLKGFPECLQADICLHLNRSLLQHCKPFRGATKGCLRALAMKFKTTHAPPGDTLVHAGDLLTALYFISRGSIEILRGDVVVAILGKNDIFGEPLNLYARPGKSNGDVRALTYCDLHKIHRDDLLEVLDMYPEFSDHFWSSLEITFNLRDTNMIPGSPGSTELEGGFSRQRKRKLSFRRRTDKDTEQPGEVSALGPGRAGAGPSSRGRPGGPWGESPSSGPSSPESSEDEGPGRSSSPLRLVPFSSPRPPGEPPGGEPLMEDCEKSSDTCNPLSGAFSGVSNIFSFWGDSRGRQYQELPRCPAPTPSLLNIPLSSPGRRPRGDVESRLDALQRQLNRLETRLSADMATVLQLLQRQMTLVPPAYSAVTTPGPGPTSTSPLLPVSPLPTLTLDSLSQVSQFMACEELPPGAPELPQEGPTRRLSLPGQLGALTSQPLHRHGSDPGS
# How it was run: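 Thallium serves as surrogate for K+ influx through BacMam-delivered hERG in U2OS cells. Compounds are added for about 10 minutes after dye loading; stimulation buffer then starts flux, monitored kinetically on FDSS.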
# [14] = qHTS assay for small molecule agonists of the antioxidant response element (ARE) signaling pathway (AID 651741; active means well fitted activation curve with a large enough effect in the signal ratio; the % refers to the signal ratio); details: HepG2 ARE-bla reporter, beta-lactamase FRET ratio, 16 h; series mostly up to 96 µM
# How it was run: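 Beta-lactamase reporter expression driven by the antioxidant response element in HepG2 cells was detected by fluorescence with LiveBLAzer B/G FRET substrate (2 h, room temperature) following 16 h compound treatment at 37 C.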
# [15] = qHTS assay for small molecule activators of the p53 signaling pathway (AID 651743; active means well fitted activation curve with a large enough effect in the signal ratio, not every such curve was filed as active; the % refers to the signal ratio); details: HCT-116 p53RE-bla, beta-lactamase FRET ratio, 16 h; stronger effect = higher value
# How it was run: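 Here HCT-116 cells with an integrated p53-responsive beta-lactamase gene were incubated with compounds (16 hours, 37 C) after a 5-hour plating period; beta-lactamase activity was detected as fluorescence intensity via B/G FRET substrate.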
# [16] = qHTS assay for small molecule disruptors of the mitochondrial membrane potential - 1 hr assay (AID 651754); details: series mostly up to 92.2 µM; further: nearly all actives have a fitted effect of over 35% in size
# How it was run: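 Read-out: dye fluorescence at 490 nm ex/535 nm em (monomers) and 540 nm ex/590 nm em (aggregates) in HepG2 cells. Compound exposure 1 hr at 37C, followed by 30 min dye loading.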
# [17] = molecular target: Peroxisome proliferator-activated receptor gamma (Homo sapiens) (UniProt P37231); assay: qHTS assay for small molecule antagonists of peroxisome proliferator-activated receptor gamma signaling (AID 588537; active means well fitted inhibition curve with a large enough effect in the signal ratio, with a control signal flat, not every such curve was filed as active; the % refers to the signal ratio;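 further: reporter cells co-stimulated with 50 nM rosiglitazone agonist during compound treatment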); details: HEK293 PPARg-UAS-bla, beta-lactamase ratio, antagonist mode; series mostly up to 76.8 µM
# How it was run: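 HEK293 cells, PPAR-gamma-UAS-bla, 3000/well. Pre-incubation 6-6.5 h, 37 C. Compound titration with rosiglitazone 50 nM final, 16 h. CCF4 dye, 2 h RT, dual-emission fluorescence.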
# [18] = qHTS assay for small molecule activators of the nuclear factor-kappa B (NF-kB) signaling pathway (AID 651749; active means well fitted activation curve with a large enough effect in the signal ratio; the % refers to the signal ratio); details: NF-kB-bla ME-180 cells, beta-lactamase FRET ratio, 16 h; stronger effect = higher value
# How it was run: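 Beta-lactamase reporter expression, controlled by NF-kB response elements in ME-180 cells, was quantified fluorometrically via FRET disruption; cells at 2,000/well had been incubated with 23 nL test compound for 16 hr.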
# [19] = molecular target: Peroxisome proliferator-activated receptor delta (Homo sapiens) (UniProt Q03181); assay: qHTS assay for small molecule antagonists of peroxisome proliferator-activated receptor delta signaling (AID 588535); details: HEK293T PPARd-UAS-bla, beta-lactamase FRET ratio, 18 h; series mostly up to 76.7 µM;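 on max response: cells co-treated with a PPAR-delta agonist as stimulator during compound exposure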
# Chain of Peroxisome proliferator-activated receptor delta (Homo sapiens) (Q03181 whole entry, looked up): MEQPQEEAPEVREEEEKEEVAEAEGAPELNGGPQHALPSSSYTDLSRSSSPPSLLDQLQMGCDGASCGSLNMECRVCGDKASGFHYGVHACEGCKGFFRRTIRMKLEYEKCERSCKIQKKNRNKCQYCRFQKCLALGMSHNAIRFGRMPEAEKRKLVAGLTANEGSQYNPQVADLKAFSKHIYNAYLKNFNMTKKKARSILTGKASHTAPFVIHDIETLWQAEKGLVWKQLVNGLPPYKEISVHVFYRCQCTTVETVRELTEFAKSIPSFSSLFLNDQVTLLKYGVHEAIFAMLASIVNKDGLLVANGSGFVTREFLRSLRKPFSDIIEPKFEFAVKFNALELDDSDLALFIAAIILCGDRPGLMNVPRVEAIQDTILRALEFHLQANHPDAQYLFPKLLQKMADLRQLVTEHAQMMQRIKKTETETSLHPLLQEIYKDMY
# How it was run: as §1
Structure (SMILES),activation [1],outcome [2],max response [3],outcome [4],outcome [5],outcome [6],max response [7],outcome [8],outcome [9],max response [10],max response [11],activity change % (negative = inhibition) [12],Potency [13],Potency [14],activation [15],Potency [16],outcome [17],activation [18],Potency [19]
CC(C)=CCC/C(C)=C/C=O,-2.98% (inactive) and -2.55% (inactive),inactive,-1.69% and 16.6%,inactive,inactive,inactive,15.9% and -0.251%,inactive,inactive,6.99% and -4.75%,4.52% (inactive) and -4.94% (inactive),-16.2% (inactive),inactive,inactive,-0.8% (inactive) and -0.838% (inactive),inactive,,,
Nc1cccc2c(=O)[nH][nH]c(=O)c12,0.411% (inactive),inactive,-7.57%,inactive,,,-4.82%,inactive,inactive,-2.09%,12.7% (inactive),-3.76% (inactive),inactive,,-2.14% (inactive),inactive,inactive,0.176% (inactive),
CO[Si](CCCNCCC[Si](OC)(OC)OC)(OC)OC,5.31% (inactive),inactive,,inactive,inactive,inactive,9.17%,inactive,inactive,7.72%,10.8% (inactive),-0.795% (inactive),inactive,inactive,0.23% (inactive),inactive,inactive,0.71% (inactive),
CC(C)(O)C(=O)O,5.7% (inactive),inactive,57.5%,,inactive,inactive,-2.22%,inactive,inactive,2.28%,3.29% (inactive),8.51% (inactive),inactive,inactive,-1.64% (inactive),,,-0.233% (inactive),
NC(=O)CCCCC(N)=O,-2.82% (inactive),inactive,,inactive,inactive,inactive,-19.9%,inactive,inactive,-2.99%,6.15% (inactive),2% (inactive),inactive,,-2.38% (inactive),inactive,inactive,1.81% (inactive),
CCCCC(CC)COCC1CO1 (configuration not stated),-12.2% (inactive),inactive,,inactive,,inactive,-2.88%,inactive,inactive,2.35%,,1.98% (inactive),inactive,inactive,,inactive,,0.588% (inactive),
ClCCl,-3.26% (inactive),,23.4%,inactive,inactive,inactive,-5.75%,inactive,inactive,3.57%,,0.0464% (inactive),inactive,inactive,-4.34% (inactive),inactive,,,inactive
CC(C)N=C=NC(C)C,4.13% (inactive),inactive,,inactive,inactive,inactive,-13.3%,inactive,,10.7%,7.57% (inactive),1.37% (inactive),,inactive,1.3% (inactive),inactive,inactive,-0.231% (inactive),

# — PubChem BioAssay (NCATS)
